Screens: PubChem, Paczesny and Yang Labs, IUPUI and University of Michigan
This excerpt belongs to a sample that is enriched for hits.
ST2 IL33 inh = blocks human ST2 binding to IL-33; Q01638; AlphaLISA ST2-Fc/biotin-IL-33 interaction, 1 h; inhibition, % for hits at 17 µM; 78,000 compounds, 2.3% hits; AID 1259354; in the data active means inhibition above about 30%
Target sequence (Q01638 whole entry, looked up): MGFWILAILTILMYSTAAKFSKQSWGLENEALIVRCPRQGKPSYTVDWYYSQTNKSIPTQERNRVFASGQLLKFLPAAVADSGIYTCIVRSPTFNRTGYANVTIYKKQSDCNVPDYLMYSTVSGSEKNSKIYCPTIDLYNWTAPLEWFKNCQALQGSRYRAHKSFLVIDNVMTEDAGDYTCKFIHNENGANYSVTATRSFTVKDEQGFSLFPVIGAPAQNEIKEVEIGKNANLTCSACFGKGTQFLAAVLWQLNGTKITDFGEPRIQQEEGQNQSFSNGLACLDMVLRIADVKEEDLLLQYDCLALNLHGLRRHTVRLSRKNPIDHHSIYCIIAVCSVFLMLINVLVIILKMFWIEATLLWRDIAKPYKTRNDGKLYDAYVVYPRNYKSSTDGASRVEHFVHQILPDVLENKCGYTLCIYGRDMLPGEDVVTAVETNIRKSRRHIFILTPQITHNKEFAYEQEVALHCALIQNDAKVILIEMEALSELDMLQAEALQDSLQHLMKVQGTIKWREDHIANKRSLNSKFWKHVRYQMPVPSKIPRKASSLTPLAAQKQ
Numbers without * were called inactive; i = inactive.

SMILES | ST2 IL33 inh
CCn1c(C2CCCNC2)nn(CCn2cccc2)c1=O (configuration not stated) | i
Cc1cc(NC(=O)C2CCN(S(=O)(=O)c3cccs3)CC2)ccc1Br | i
COCCOc1cc(C)c2c(c1C)C[C@H]([C@H](C)C(=O)N1CCOCC1)CC2 | i
O=C(Nc1ccccc1F)c1cc2c(=O)n3ccccc3nc2s1 | i
CCc1nnc(NC(=O)CSc2nc(=O)cc(N)n2-c2ccccc2)s1 | i
CCOc1ccc(C(=O)Nc2cc(C)cc(C)c2)cc1[N+](=O)[O-] | i
Cn1c(=O)c2c(nc(N3CCOCC3)n2Cc2c(F)cccc2Cl)n(C)c1=O | 37%*
C=CCN(Cc1ccc(C)s1)C(=O)C1CCN(C(=O)CC(C)C)CC1 | i
O=C1C(O)=C(c2ccccc2)C2CCCN12 (configuration not stated) | i
NC1=NCCN1c1ccccc1 | i
COC(=O)c1coc(CN2C[C@H]3CC=C(C)C[C@H]3C2)n1 | i
CC(C)N(CCCNC(=O)C1CCCN1c1nnc(N2CCCC2=O)s1)Cc1ccccc1 (configuration not stated) | 34%*
CC(C)NC(=O)CSc1nc(-c2cccc(Cl)c2)nc2cc(=O)[nH]n12 | 96%*
CC(=O)Nc1nc(C)c(-c2nc3ccc([N+](=O)[O-])cc3[nH]2)s1 | i
Cc1nc2ccccc2c2c1C(=O)N(c1cccc(Cl)c1)C2=O | i
C[C@@H]1C(=O)O[C@H]2[C@H]1CC[C@@]1(C)Cc3sc(Nc4ccc(C(=O)O)cc4)nc3[C@@H](C)[C@H]21 | 85%*
Cc1cc(C)c(S(=O)(=O)N(CCCN2CCOCC2)Cc2cccs2)c(C)c1 | i
Cc1ccc(S(=O)(=O)N2CCSC2c2ccccc2Cl)c(C)c1 (configuration not stated) | i
Cc1cccc(OC(=O)c2cc3cc(Br)ccc3oc2=O)c1 | i
CCc1ccc(C(=O)c2c[nH]c3ccc(CC)cc3c2=O)cc1 | i
CN(Cc1ccon1)C(=O)c1ccccc1-c1nc(-c2ccccc2)no1 | i
CCc1ccc(N(CC)S(=O)(=O)c2cccc3nonc23)cc1 | i
CCCCN(CC)CCCNC(=O)c1cc2cc3ccc(OC)cc3nc2o1 | i
CCc1nc(C)ccc1OCC(=O)N1CCC(O)(CN(C)C)C1 (configuration not stated) | i
O=C(Nc1ccc(F)c(Cl)c1)c1cc2c(=O)n3ccccc3nc2s1 | i
Fc1ccc(C2Nc3ccc(Cl)cc3C3C=CCC32)cc1 (configuration not stated) | i
O=c1c2c(-c3ccc(Br)cc3)csc2ncn1-c1ccccc1 | i
Fc1ccccc1CN1CCN(c2ccccn2)CC1 | i
O=C(NC[C@H]1O[C@@H](CO)[C@@H](O)[C@H]1N1CCN(c2ccccc2)CC1)c1cccc(F)c1 | 92%*
